Mito fusion yeast: qHTS Assay for Small Molecule Inhibitors of Mitochondrial Division or Activators of Mitochondrial Fusion | S. cerevisiae fusion-defective mutant growth rescue, CellTiterGlo 48 h | Potency, µM (top dose mostly 46.1 µM), without a hit: top-dose growth rescue (activation), hits mostly activators | 320,000 compounds, 0.23% hits; further: % of control where 0% means no effect; nearly all actives have a fitted effect of over 45% in size
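Temperature-sensitive fusion-defective S. cerevisiae (e.g. fzo1-1, mgm1-5) were grown with compound in YPEG medium (3% ethanol, 3% glycerol) for 48 hours at 37C. Growth rescue was measured as viability by CellTiterGlo luminescence after 10 minutes at ambient.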
Abeta rescue: qHTS for compounds that reverse cellular toxicity of Amyloid beta (A-beta) peptide in yeast: Primary Screen; 410,000 compounds, 0.063% hits; yeast expressing A-beta42, growth rescue, OD600, 48 h; response scale: 0% DMSO, 100% iron-clioquinol control; AID 1347071, 2019; Potency, µM (titrated, usually from 46.1 µM), usual class: activators; further: nearly all actives have a fitted effect of over 55% in size
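Yeast A-beta toxicity model in growth medium with pinned compounds, 48 h at 30 C; growth read as absorbance at 600 nm. Normalized to FeCl3/clioquinol equimolar mix (positive) and DMSO (negative).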
TDP-43 yeast inh: qHTS of TDP-43 Inhibitors; TDP-43 expressing yeast growth rescue, BacTiter-Glo, 24 h; Potency, µM (titrated, usually from 46.1 µM), for inactives: at the highest dose growth rescue (activation), actives largely listed as activators; 410,000 compounds, 1.8% hits; further: % of control where 0% means no effect; nearly all actives have a fitted effect of over 50% in size
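Growth rescue of TDP-43-toxic yeast measured as ATP luminescence (BacTiter-Glo). Cells grown to mid-log in raffinose, induced in galactose at OD600=0.02, exposed to compound 24 hr at 30 deg C.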
FUS suppressor: qHTS for Suppressors of FUS Proteinopathy: Primary screen using FUS-linked yeast assay | Potency, µM (series often up to 76.6 µM), most hits filed as activators | 390,000 compounds, 0.24% hits | S. cerevisiae FUS-expressing, growth rescue, OD600, 24 h;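 further: plate controls were DMSO vehicle for no effect and reference control for full effect; nearly all actives have a fitted effect of over 55% in size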
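S. cerevisiae expressing FUS from galactose induction served as the toxicity model. Growth after 24hr at 30C, read as absorbance at 600 nm, indicates suppression of toxicity; compounds dosed at several concentrations.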
aSyn yeast inh: qHTS of alpha-syn Inhibitors | Yeast expressing alpha-synuclein, growth rescue, BacTiter-Glo, 24 h | Potency, µM (doses to about 46.1 µM), inactives show at the top dose growth rescue (activation), usual class: activators | 370,000 compounds, 0.14% hits; further: % of control where 0% means no effect; nearly all actives have a fitted effect of over 65% in size
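Screening used galactose-induced yeast with toxic alpha-synuclein levels, exposed to compound for 24 hr at 30 deg C. Cell growth, read with BacTiter-Glo luminescence, gave the measured signal.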
Starred values were filed as active, the others as inactive; i = inactive; ? = inconclusive; / = no result given. This is a sample that favours compounds with a hit; in the whole collection about 2.2% have one here. The call rests on the fitted dose curve; in most records, active means well fitted curve in the direction sought with a large enough effect; inconclusive means small, poorly fitted or top-dose-only effect, or another doubt; inactive means no such curve, though single readings can be large; an effect the other way counts as inactive or inconclusive. Potency means the concentration at half of the fitted maximal effect.

SMILES | Mito fusion yeast | Abeta rescue | TDP-43 yeast inh | FUS suppressor | aSyn yeast inh
Cn1c2nc3ccccc3c-2nc2ccccc21 | / | i | 20% | i | 16µM*
COc1cc(/C=C/C(=O)c2ccc(C)c([N+](=O)[O-])c2)cc(OC)c1O | -6% | i | 2% | / | -9%
Cc1scc(C(=O)N/N=C/c2ccc(Cl)s2)c1C | 13µM* | i | 19% | i | -13%
COCCCNc1nc2ccccc2nc1NS(=O)(=O)c1ccc(OC)cc1 | -6% | i | ? | i | 8%
O=C(Nc1ccc(Nc2ccccc2)cc1)c1c(Cl)cccc1Cl | / | i | 11µM* | i | -23%
C=CCn1c2ccccc2c(=O)c2cc(C#Cc3ccccn3)ccc21 | 13% | i | 20µM* | i | -25%
O=C(O/N=C(\c1ccccc1)c1ccncc1)c1ccccc1Cl | 2% | i | 4µM* | i | ?
CC1=CC(c2ccccc2)NC(=S)N1 (stereo not drawn) | -2% | i | 5% | / | -1%
CN(C)Cc1c(C(=O)N/N=C/c2ccc(OCc3c(F)cccc3Cl)cc2)nnn1-c1nonc1N | 5% | i | 11µM* | i | -1%
O=S(=O)(c1ccc(Cl)cc1)N1CCCCCC1 | 5% | i | 24% | i | 2%
COc1ccc(/C=C/C(=O)NC(=S)NNC(=O)Cc2cccs2)cc1 | -9% | i | ? | i | 13%
COc1ccc2c(c1)C=C/C2=C\c1ccc(N(C)C)cc1 | / | / | / | / | -11%
COC(OC)c1ccc(C#N)c(SCc2ccccc2)n1 | 27% | i | 14µM* | i | -2%
CCOC(=O)N/N=C1\CCc2ccccc21 | 0% | i | -4% | i | -7%
COc1ccc(S(=O)(=O)NC(=O)C2(C)CCN2C(=O)C(C)(C)c2ccccc2)cc1 (stereo not drawn) | / | i | 14µM* | i | 7%
COc1ccc(/C=N/Nc2nc(-c3cccnc3)nc3ccccc23)c(OC)c1 | -2% | i | 16% | i | -2%
NC(=O)c1c(N)[nH]c(C(=O)c2ccccc2)c1-c1ccccc1C(F)(F)F | / | / | / | i | /
CCN(C[C@H]1[C@@H](c2ccc(C3=CCCC3)cc2)[C@H](CO)N1Cc1ccccn1)S(=O)(=O)c1ccccc1[N+](=O)[O-] | / | / | / | i | /
COC(=O)[C@]12C[C@H](CC(=O)N3CCC(c4ccccc4)CC3)C(=O)N(Cc3cccc4ccccc34)C1=C[C@H](C(C)C)O[C@@H]2C1CC1 | / | / | / | i | /
Cc1cccc(NC(=O)C(=O)NCC2CCCN2S(=O)(=O)c2cccs2)c1C (stereo not drawn) | 3% | i | 4% | i | -8%
Cc1nc(N2CCCCC2)sc1C(=O)c1ccc(SCCO)c([N+](=O)[O-])c1 | 0% | i | 35µM* | i | 26%
CCOC(=O)c1cccc(-c2cc(C(C)=O)c3n(c2=O)CCC3)c1 | / | / | / | i | /
Cc1[nH]n(-c2ccccc2)c(=O)c1/C=N/N1C(=O)c2cccc3cccc(c23)C1=O | -4% | ? | 18µM* | i | ?
Cc1cc(C)n2nc(SCC(=O)N3CCc4ccccc43)nc2n1 | 35µM* | i | 9% | / | -18%
COCCCNC(=O)C1CCCN(C(=O)c2cnn(-c3ccc(F)cc3)c2-n2cccc2)C1 (stereo not drawn) | / | i | 0% | i | ?
CCCC(=O)N1CCC[C@]2(CC[C@@H](CCC(C)=O)O2)C1 | / | / | / | i | /
c1ccc2sc(Nc3nc4cc5c(cc4s3)OCO5)nc2c1 | 14µM* | i | -5% | i | -17%
O=C(OCc1cn(Cc2cccc(F)c2)nn1)N1CCOCC1 | / | / | / | i | /
